For some of these results: Potency and affinity values are given separately.
Legend:
Parameters in all cases: scale not given: direction of the effect not stated beside the values
[1] = target: Protein translocase subunit SecA (Escherichia coli (strain K12)) (UniProt P10408); assay: Assay to Identify E. coli SecA ATPase Inhibitors; assay type: functional; settings: 30 µM
[2] = target: T1, Ubiquitin-activating enzyme e1, putative (Leishmania donovani (strain BPK282A1)) (UniProt E9BSI1); assay: Leishmania donovani Ubiquitin Activating Enzyme (LdE1); assay type: functional; settings: 30 µM
T1 sequence (whole entry): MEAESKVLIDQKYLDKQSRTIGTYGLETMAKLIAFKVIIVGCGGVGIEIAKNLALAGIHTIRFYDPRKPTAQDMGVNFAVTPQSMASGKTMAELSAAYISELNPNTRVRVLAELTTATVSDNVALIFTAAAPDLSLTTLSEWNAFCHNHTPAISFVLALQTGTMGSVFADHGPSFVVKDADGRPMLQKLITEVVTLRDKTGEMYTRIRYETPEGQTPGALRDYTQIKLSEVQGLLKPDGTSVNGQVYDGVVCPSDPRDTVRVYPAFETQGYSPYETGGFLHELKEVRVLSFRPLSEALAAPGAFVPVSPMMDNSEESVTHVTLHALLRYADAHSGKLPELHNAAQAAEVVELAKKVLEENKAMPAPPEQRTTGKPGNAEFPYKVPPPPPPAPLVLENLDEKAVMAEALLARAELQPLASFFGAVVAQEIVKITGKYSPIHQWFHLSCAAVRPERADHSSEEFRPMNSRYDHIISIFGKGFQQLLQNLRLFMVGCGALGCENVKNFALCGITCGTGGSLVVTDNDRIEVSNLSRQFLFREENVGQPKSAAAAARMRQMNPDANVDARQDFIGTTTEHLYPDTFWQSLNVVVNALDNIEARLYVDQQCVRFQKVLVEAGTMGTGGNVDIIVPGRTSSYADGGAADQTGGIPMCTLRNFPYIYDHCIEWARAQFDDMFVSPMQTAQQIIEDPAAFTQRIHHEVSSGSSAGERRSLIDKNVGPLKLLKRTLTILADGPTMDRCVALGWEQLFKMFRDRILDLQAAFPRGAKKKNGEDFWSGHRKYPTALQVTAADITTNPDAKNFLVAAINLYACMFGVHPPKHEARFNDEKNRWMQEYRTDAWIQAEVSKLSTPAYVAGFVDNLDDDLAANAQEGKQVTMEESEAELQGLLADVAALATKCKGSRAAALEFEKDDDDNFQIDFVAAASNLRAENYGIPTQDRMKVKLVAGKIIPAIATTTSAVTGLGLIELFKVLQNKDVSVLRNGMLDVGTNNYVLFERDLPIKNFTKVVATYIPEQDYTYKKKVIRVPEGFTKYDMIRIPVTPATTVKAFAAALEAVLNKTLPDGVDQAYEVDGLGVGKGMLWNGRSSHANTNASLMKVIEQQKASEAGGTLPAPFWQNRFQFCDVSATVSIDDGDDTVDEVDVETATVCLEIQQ

[3] = target: AMP-activated protein kinase, AMPK (Homo sapiens) (UniProt P54646+O43741+P54619+Q9UGJ0+Q9Y478+Q13131+Q9UGI9); assay: AMP-dependent Kinase enzyme assay. An in vitro enzyme assay that detects ADP turnover that is directly proportional to AMPK activity. This uses naive AMPK that is activated during the assay with MK-8722; assay type: functional; settings: 30 µM
[4] = target: Sialic acid-binding Ig-like lectin 9 (Homo sapiens) (UniProt Q9Y336); assay: Hs-Siglec9 ALPHAscreen SOP 20170721; settings: 10 µM
Trypanosoma cruzi = assay: Trypanosoma cruzi phosphomannomutase and mannose-1-phosphate guanylyltransferase assay; assay type: functional; settings: 10 µM
[5] = target: T2, Arginase-2, mitochondrial (Homo sapiens) (UniProt P78540); assay: in vitro enzyme assay to detect the production of urea directly proportional to the activity of Arginase II; assay type: functional; settings: 33.3 µM; also: in the data most compounds retested in dose-response had high values
T2 sequence (whole entry): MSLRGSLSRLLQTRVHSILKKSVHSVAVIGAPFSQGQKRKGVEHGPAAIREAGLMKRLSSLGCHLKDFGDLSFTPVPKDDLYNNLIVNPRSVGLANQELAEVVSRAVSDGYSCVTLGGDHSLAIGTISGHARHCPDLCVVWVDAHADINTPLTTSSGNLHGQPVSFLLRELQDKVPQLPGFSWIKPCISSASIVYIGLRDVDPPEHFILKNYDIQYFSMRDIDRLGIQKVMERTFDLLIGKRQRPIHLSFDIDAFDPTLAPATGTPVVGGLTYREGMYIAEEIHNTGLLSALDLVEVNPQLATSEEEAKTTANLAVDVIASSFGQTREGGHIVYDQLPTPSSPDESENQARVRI

[6] = target: T3, Proteasome subunit beta (Trypanosoma cruzi) (UniProt O96673); assay: Trypanosoma cruzi proteasome chymotrypsin-like activity (TcProtChymo) assay.; also: in the data most compounds retested in dose-response had high values; assay type: functional; settings: 9.37 µM
T3 sequence (whole entry): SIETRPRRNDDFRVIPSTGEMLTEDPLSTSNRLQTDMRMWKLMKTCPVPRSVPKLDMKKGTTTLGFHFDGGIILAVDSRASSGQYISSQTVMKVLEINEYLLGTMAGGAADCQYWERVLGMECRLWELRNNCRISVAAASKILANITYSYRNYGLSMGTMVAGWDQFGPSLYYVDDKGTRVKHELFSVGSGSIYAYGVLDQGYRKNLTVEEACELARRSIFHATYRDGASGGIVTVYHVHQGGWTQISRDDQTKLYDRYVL

Homo sapiens = species on record: Homo sapiens; assay: To identify inhibition of the IFN signalling (Jak-Stat) pathway via expression of an eGFP reporter gene under the control of an IFN-stimulated response element (ISRE) containing MxA promoter.; assay type: functional; settings: 30 µM
[7] = target: T4, Tyrosyl-tRNA synthetase, putative (Trypanosoma cruzi (strain CL Brener)) (UniProt Q4DSP6); assay: Trypanosoma cruzi tyrosyl tRNA synthetase (TcYRS) _High Tyrosine SOP; assay type: functional; settings: 30 µM; also: in the data most compounds retested in dose-response had high values
T4 sequence (whole entry): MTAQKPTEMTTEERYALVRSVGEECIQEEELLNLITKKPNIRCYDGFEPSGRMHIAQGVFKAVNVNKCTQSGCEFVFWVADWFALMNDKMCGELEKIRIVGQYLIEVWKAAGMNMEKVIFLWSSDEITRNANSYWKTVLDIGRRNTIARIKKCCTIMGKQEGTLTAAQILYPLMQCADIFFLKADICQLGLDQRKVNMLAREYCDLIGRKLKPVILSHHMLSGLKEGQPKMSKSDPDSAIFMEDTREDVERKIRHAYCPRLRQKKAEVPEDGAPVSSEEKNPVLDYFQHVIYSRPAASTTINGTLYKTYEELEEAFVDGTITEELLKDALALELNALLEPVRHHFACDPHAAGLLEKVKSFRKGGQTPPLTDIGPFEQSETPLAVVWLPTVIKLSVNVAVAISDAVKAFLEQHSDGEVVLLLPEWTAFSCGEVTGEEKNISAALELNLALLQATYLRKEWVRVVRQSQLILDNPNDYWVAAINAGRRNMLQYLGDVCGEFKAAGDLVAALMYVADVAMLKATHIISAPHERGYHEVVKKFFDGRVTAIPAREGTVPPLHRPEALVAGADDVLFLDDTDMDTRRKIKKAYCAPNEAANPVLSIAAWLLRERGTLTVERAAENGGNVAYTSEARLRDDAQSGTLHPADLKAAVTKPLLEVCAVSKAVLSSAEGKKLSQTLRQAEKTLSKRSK

[8] = target: T4, Tyrosyl-tRNA synthetase, putative (Trypanosoma cruzi (strain CL Brener)); assay: Trypanosoma cruzi tyrosyl tRNA synthetase (TcYRS) SOP; assay type: functional; settings: 30 µM
[9] = target: Chromo domain-containing protein 1 (Saccharomyces cerevisiae (strain ATCC 204508 / S288c) (Baker's yeast)) (UniProt P32657); assay: ScCHD-1 Enzyme Inhibition Assay; assay type: functional; settings: 30 µM; also: in the data most compounds retested in dose-response had high values
Sequence of Chromo domain-containing protein 1 (Saccharomyces cerevisiae (strain ATCC 204508 / S288c) (Baker's yeast)) (P32657 whole entry, the tested form may be a part): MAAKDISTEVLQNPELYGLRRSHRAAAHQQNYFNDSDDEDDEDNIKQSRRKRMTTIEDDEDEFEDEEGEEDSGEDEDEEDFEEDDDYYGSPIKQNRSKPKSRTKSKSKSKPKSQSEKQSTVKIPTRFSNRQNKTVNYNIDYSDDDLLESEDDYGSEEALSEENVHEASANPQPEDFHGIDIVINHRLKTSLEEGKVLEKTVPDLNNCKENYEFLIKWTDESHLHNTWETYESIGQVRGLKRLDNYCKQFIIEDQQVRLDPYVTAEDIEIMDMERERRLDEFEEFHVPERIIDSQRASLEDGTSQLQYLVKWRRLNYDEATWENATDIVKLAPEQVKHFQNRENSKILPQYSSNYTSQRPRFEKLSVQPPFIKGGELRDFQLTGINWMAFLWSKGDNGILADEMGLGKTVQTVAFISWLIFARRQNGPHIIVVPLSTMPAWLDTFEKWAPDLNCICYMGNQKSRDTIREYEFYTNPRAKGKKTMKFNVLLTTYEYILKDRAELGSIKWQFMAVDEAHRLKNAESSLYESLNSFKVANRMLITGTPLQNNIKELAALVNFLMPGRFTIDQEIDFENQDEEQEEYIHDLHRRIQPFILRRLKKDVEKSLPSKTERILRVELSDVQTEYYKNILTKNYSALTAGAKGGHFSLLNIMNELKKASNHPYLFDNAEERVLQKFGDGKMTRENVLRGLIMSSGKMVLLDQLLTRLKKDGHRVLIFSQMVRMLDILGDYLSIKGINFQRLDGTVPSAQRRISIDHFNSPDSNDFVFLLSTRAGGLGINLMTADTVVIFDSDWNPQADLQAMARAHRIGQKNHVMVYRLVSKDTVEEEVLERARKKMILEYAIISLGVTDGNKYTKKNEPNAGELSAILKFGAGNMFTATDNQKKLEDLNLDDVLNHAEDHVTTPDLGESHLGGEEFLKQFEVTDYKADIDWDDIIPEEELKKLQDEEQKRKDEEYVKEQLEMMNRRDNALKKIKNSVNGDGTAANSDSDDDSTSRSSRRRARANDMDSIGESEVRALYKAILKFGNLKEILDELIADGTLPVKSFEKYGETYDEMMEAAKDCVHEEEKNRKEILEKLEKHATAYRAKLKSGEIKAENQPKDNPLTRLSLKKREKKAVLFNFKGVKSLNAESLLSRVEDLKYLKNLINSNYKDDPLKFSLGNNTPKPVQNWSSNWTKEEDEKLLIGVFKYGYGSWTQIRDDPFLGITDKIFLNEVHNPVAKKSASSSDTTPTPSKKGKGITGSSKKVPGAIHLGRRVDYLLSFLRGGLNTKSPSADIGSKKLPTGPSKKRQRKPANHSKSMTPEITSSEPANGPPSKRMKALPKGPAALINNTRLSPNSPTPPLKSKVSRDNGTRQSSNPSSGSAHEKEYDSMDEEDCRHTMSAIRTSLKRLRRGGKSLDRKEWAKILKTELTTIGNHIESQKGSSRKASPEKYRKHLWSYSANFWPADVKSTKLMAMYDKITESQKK

Sequence of Sialic acid-binding Ig-like lectin 9 (Homo sapiens) (Q9Y336 whole entry): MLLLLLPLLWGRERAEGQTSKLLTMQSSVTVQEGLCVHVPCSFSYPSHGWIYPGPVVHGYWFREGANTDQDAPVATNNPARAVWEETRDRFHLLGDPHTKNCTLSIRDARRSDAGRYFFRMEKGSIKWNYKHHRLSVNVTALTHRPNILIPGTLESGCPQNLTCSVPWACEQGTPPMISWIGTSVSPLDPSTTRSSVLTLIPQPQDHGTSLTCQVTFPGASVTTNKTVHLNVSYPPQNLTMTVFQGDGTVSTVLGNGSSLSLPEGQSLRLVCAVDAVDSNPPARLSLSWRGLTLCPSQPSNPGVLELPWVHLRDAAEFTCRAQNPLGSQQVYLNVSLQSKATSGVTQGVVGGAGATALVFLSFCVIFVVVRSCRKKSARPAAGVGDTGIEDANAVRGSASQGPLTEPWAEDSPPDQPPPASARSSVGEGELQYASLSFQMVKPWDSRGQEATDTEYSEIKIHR
Sequence of Protein translocase subunit SecA (Escherichia coli (strain K12)) (P10408 whole entry): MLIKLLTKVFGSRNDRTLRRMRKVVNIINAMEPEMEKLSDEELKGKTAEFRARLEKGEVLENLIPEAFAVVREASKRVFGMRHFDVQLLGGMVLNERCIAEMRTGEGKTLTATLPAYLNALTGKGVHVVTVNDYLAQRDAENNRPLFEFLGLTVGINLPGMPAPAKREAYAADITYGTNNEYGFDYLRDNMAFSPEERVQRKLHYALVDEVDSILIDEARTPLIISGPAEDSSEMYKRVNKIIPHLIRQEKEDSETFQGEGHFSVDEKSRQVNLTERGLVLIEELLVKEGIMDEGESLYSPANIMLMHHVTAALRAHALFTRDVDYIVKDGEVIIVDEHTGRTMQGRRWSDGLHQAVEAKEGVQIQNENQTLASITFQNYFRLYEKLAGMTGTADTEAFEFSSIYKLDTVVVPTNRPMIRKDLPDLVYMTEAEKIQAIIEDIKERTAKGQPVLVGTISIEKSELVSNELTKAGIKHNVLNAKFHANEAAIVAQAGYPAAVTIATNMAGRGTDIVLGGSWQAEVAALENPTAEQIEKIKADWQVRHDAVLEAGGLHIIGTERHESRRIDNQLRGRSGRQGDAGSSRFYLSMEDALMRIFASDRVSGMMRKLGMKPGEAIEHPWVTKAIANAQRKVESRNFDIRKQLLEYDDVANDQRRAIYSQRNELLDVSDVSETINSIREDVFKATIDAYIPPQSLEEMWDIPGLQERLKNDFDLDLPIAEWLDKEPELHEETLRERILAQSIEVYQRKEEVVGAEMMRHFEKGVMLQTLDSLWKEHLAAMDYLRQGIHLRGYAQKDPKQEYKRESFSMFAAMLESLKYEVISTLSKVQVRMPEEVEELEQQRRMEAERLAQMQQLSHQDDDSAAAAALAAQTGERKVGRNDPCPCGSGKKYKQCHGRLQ

Row | SMILES | Percent Effect [1] | Percent Effect [2] | Percent Effect [3] | Percent Effect [4] | Percent Effect (Trypanosoma cruzi) | Percent Effect [5] | Percent Effect [6] | Percent Effect (Homo sapiens) | Percent Effect [7] | Percent Effect [8] | Percent Effect [9]
1 | Cc1nc(C(=O)N2CCCC(c3cccc(-n4ccnc4)n3)C2)co1 (stereo not given) | -7.87% | 1.35% | 2.78% | 1.23% | -5.34% | -2.55% | 10.1% | 12.6% | 0% | 1.3% | -6.74%
2 | Cc1ccc(CC2CCCN2CC(=O)NCc2cccnc2)cc1 (stereo not given) | -4.01% | 2.63% | 5.21% | 3.98% | 1.66% | -5.92% | 14.1% | -8.66% | 4.25% | 13% | -4.98%
3 | COCCCC1(CO)CCCN(CCc2ccccc2)C1 (stereo not given) | -1.32% | -2.74% | -1.63% | -2.32% | -5.09% | 0.909% | -0.887% | -2.97% | 1.07% | 2.5% | -2.34%
4 | CN(C)C(=O)CC1CC2(CCN(c3ncccn3)CC2)c2ccccc21 (stereo not given) | -7.49% | 5.41% | 5.36% | -1.25% | 3.32% | 2.92% | 4.14% | 6.8% | 5.94% | 3.66% | -4.19%
5 | CCN(CC)C(=O)Cn1ccc2cc(NC(=O)C3CCCO3)ccc21 (stereo not given) | -3.96% | 26.3% | -13.9% | 1.14% | 6.39% | -1.53% | 16.5% | 2.47% | 6.37% | 17.1% | -14.2%
6 | OC1(CN2CCCC2)CCCN(Cc2ccc(F)cc2Cl)C1 (stereo not given) | -2.56% | 0% | -4.18% | -3.78% | -7.5% | 3.12% | 12% | 5.3% | 3.83% | 11.1% | -3.94%
7 | Cc1cccc(CN2CCc3ncnc(N4CCOCC4)c3CC2)n1 | -4.12% | -5.48% | 1.75% | -1.38% | -1.39% | 3.59% | 4.2% | 20.4% | -1.04% | 1.24% | -0.552%
8 | COc1cccc(CN(C)C(=O)CN2CCN(CCO)CC2)c1 | -2.96% | 8% | -6.71% | 1.75% | 0.292% | 3.12% | 24.6% | 14.1% | 9.29% | 16.1% | -7.41%
9 | CCOCC1CN(Cc2ccoc2)Cc2ncn(CC3CC3)c21 (stereo not given) | -8.23% | -2.7% | 0.834% | 4.02% | -2.34% | -0.833% | 10.1% | 3.58% | 4.95% | -1.22% | -0.436%
10 | Cn1cc(CNC2CCCN(Cc3noc(C4CC4)n3)C2)cn1 (stereo not given) | -1.45% | 13.2% | 1.88% | -6.33% | -4.51% | 5.75% | 18.7% | 28.1% | 2.45% | 12.2% | -11.8%
11 | Cc1cnc(CN2CCOC(Cn3nc(C)nc3C)C2)cn1 (stereo not given) | -1.64% | 17.7% | -6.35% | 2.13% | 4.82% | 3.42% | 15.8% | -21.9% | 6.4% | 24.1% | -3.57%
12 | COc1ccc(Cl)cc1NCC(=O)NCCNc1cnccn1 | -3.85% | -5.41% | 2.13% | 13.2% | -2.17% | -2.4% | 3.96% | -1.56% | 4.43% | 13.6% | -3.88%
13 | O=C(c1ncccn1)N1C[C@H]2CCC[C@@]2(COCc2ccncc2)C1 | -1.29% | 23.4% | -4.05% | -10.3% | 4.63% | 4.52% | 13.9% | 11.8% | 3.17% | 14.1% | -11.1%
14 | COc1ccc(Cl)cc1NCC(=O)NCCc1ccccn1 | -3.56% | -5.41% | -7.1% | 3.7% | -7.64% | 0.401% | 1.62% | 20.4% | 0.493% | 1.24% | 0.208%
15 | NC(=O)C1CCCN(C(=O)c2cnc3c(cnn3C3CCCC3)c2)C1 (stereo not given) | -8.82% | 15.2% | -8.15% | 18.9% | 12.8% | -3.04% | 3.19% | 19.3% | 6.4% | 24.1% | -11.1%
16 | O=C(Cn1c(=O)n(Cc2ccco2)c2ncccc21)Nc1ccccn1 | -8.13% | 1.35% | 4.77% | 2.6% | -6.13% | -4.41% | 9.2% | 3.38% | 5.38% | 1.3% | -0.416%
17 | O=C(c1cnccn1)N1CCN(Cc2csc(-c3ccccc3)n2)CC1 | -3.77% | -2.7% | 9.72% | -0.413% | -6.04% | 0.185% | 0.898% | 19.6% | -4.95% | -1.22% | 7.87%
18 | CCc1nc(CNC(=O)Nc2ccc(C(=O)NC)cc2C)cs1 | -5.84% | 16% | -2.78% | 18.6% | 8.28% | 6.25% | 4.88% | 11.9% | 4.92% | 11.1% | -7.82%
19 | O=C(CCn1cncn1)NC1(c2cccc(Br)c2)CCC1 | -3.55% | 20.8% | 1.67% | 13.7% | 3.44% | 1.38% | 10.5% | -1.82% | 3.23% | 16.1% | -9.17%
20 | COc1ccnc(N2CCN(CC(=O)N3CCOCC3)CC2)n1 | -3.7% | 18.4% | 3.44% | -1.28% | -0.28% | -5.04% | 8.54% | -2.03% | 8.37% | 18.5% | -6.56%

Reference: ChEMBL document CHEMBL3988442, “University of Dundee, Small-Polar-MMV Screening Library” (2021)
